About 83,000 compounds went through this panel and 20% of them were active in at least one assay; those are over-represented in the sample as a whole.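 For each line, cells grew in 96-well plates with the test compound present at a single concentration for 48 hours.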 Calls of active or inactive are those of the source.
tested on: TK-10 renal; test: NCI-60 one-dose screen, 48 h (100 = growth as untreated, 0 = no growth, -100 = all killed); settings: 10 µM unless noted
Protocol: Growth inhibition of the TK-10 human tumor cell line is measured as a screen for anti-cancer activity. Cells are grown in 96 well plates and exposed to the test compound for 48 hours. Compounds are tested at a single concentration, which is 10^-5 M for most compounds. The reported endpoint is percent growth (GI% or GIPRCNT), where numbers from 0 - 100% represent growth inhibition, and numbers from -100% - 0 represent cell death. For example, a value of 40 represents 60% growth inhibition. A value of 0 means no net growth occurred over the course of the experiment. A value of -40 indicates 40% of cells at the beginning of the experiment died by the end of the experiment. A value of -100 means all cells are dead at the end of the experiment.
NCI-60 Human Tumor Cell Lines Screen was performed using the standard one-dose NCI protocol, which is described in more detail at https://dtp.cancer.gov/discovery_development/nci-60/default.htm.
Compounds with GIPRCNT values below 10 were considered active. Activity score was based on GIPRCNT using the following formula: […]
Score is 0 for GIPRCNT values of 100 or above, 50 for GIPRCNT values of 0, and 100 for GIPRCNT values of -100.

Row | Compound | growth
1 | Cn1c(SCC(=O)Nc2ccc(-c3nc4ccc([N+](=O)[O-])cc4[nH]3)cc2)nc2ccccc2c1=O | 132% (inactive)
2 | C/C(=N\NC(N)=O)c1c(O)sc(=O)[nH]c1=O | 110% (inactive)
3 | COC(=O)C(Cc1ccccc1)NS(=O)(=O)/N=C1\NC(=O)NC1=C(Cl)Cl (stereo not given) | 118% (inactive)
4 | Cc1sc2nc(NCc3ccccc3Cl)[nH]c(=O)c2c1C | 112% (inactive)
5 | COc1ccc(NC(=O)c2sc3nc(-c4cnccn4)cc(-c4cccs4)c3c2N)cc1 | 105% (inactive)
6 | CCCCCCNC(=O)Oc1ccc(/C(=C(/C)c2ccccc2)c2ccc(OCCN3CCCCCC3)cc2)cc1 | 104% (inactive)
7 | CCOC(=O)c1sc(N)c(C(=O)OCC)c1C | 41.1% (inactive)
8 | CC(C)(C)Nc1nc2c(OCCc3ccccc3)cccn2c1-c1ccccc1Cl | 10.6% (inactive)
9 | C[C@@H]1CN(c2ccc3ncc(C#Cc4cncc(C(=O)Nc5ccc(CN6CCN(C)CC6)c(C(F)(F)F)c5)c4)n3n2)C[C@H](C)O1 | -91.1% (active)
10 | Nc1nc(N)c2c(n1)NC(c1ccc(C(F)(F)F)cc1)CC(c1ccc(Nc3nc(NCCO)nc(Nc4ccc(Cl)cc4)n3)cc1)=N2 (stereo not given) | 91.1% (inactive)
11 | Nc1c(C(=O)c2ccc(Br)cc2)oc2nc(-c3cnccn3)cc(-c3cccs3)c12 | 172% (inactive)
12 | CC1=C(C)C(=O)C(Nc2ccccc2)=C(Cl)C1=O | 128% (inactive)
13 | N#Cc1c(-c2ccc(Cl)cc2)nc(SCc2ccccc2)nc1N1CCNCC1 | 96% (inactive)
14 | Cc1nc2cnc(N)c(C#Cc3cncc(C(=O)Nc4ccc(Cl)c(C(F)(F)F)c4)c3)c2nc1C | 67.7% (inactive)
15 | O=c1/c(=C\c2ccc(-c3ccccc3)o2)sc2nc(-c3ccccc3)nn12 | 95.1% (inactive)
16 | CCOC(=O)c1c(Nc2ccccc2)nn2c(N)c(C#N)c(-c3ccccc3)nc12 | 105% (inactive)
17 | COc1cccc(NC2=CC(=O)C(C)=C(C)C2=O)c1 | 135% (inactive)
18 | CCCC(=O)NC(c1ccc2c(c1)OC(F)(F)O2)c1cc(C)c2cccnc2c1O (stereo not given) | 54.8% (inactive)
19 | COc1cc(-c2nc3ccc(-c4nnc(SCC(=O)Nc5ccc(C(=O)/C=C/c6ccc(Cl)cc6)cc5)o4)cc3[nH]2)cc(OC)c1OC | 120% (inactive)
20 | Fc1ccc(-c2nc(C(Cl)Cl)nc3cc(-c4ccccc4)nn23)cc1 | 30.3% (inactive)

Row | Compound | growth
21 | O=C(CSc1nc2sc3c(c2c(=O)n1-c1ccc(Cl)cc1)CCCC3)NNC(=O)Nc1cccc(C(F)(F)F)c1 | 48.3% (inactive)
22 | O=C(c1ccc(Cl)cc1)C1[C@H](c2ccc(Cl)cc2)[C@@H](c2ccccc2)NC12C(=O)Nc1ccc(Br)cc12 (stereo not given in full) | 50.4% (inactive)
23 | COc1cccc(OC)c1-c1nnn(C)c1C(=S)N1CCN(c2ccc([N+](=O)[O-])cc2Cl)CC1 | 105% (inactive)
24 | COc1ccc(-n2c(SCC(=O)Nc3ccc(-c4nc5ccccc5[nH]4)cc3)nc3ccccc3c2=O)cc1 | 107% (inactive)
25 | Cc1sc2c(c1C)c(=O)nc1c(-c3nc(-c4ccc(F)cc4)no3)n[nH]n12 | 122% (inactive)
26 | CN(C)c1ccc(/C=C2\Cc3c(F)ccc(Br)c3C2=O)cc1 | 140% (inactive)
27 | Cc1ccc(CNS(=O)(=O)/N=C2\NC(=O)NC2=C(Cl)Cl)cc1 | 48.8% (inactive)
28 | C#Cc1nc(C2=C(C)C(=N\O)/C(=N/O)C2)cs1 | 196% (inactive)
29 | CC(=O)Nc1cc(F)cc(-c2ccc3[nH]cc(-c4ccccc4)c3n2)c1 | 48.6% (inactive)
30 | COc1ccc(/C=N/NC(=O)c2[nH]c3ccc(Br)cc3c2-c2ccccc2)o1 | 94.5% (inactive)
31 | Nc1nc(N)c2c(n1)NC(c1ccc(F)cc1)CC(c1ccc(Nc3nc(NCCO)nc(Nc4ccc(Cl)cc4)n3)cc1)=N2 (stereo not given) | 111% (inactive)
32 | Cc1c(Nc2nnc(SCC(=O)Nc3sc4c(c3C#N)CCCC4)s2)c(=O)n(-c2ccccc2)n1C | 135% (inactive)
33 | NS(=O)(=O)c1ccc(Nc2nc(Nc3ccccc3)nc(-n3nc(-c4ccccc4)cc3-c3ccccc3)n2)cc1 | 108% (inactive)
34 | CCOC(=O)c1c(NC(=O)c2cccc(C(F)(F)F)c2)sc2cc(O)ccc12 | 183% (inactive)
35 | Cc1cc2nc3c4cc(Cl)ccc4n(CC(=O)NCCN(C)C)c3nc2cc1C | 161% (inactive)
36 | O=C(N/N=C/c1ccco1)c1[nH]c2ccc(Br)cc2c1-c1ccccc1 | 98.7% (inactive)
37 | COc1ccc(/C=C2\SC(=Nc3cc(C)on3)NC2=O)cc1 | 106% (inactive)
38 | C=CCSc1ccc2c(c1)C(N1CCNCC1)=Nc1ccccc1O2 | 85% [8.25 µM] (inactive)
39 | O=c1[nH]c2ccc(Cl)cc2cc1CSc1ccccc1Nc1nccc(-c2ccc(Cl)cc2)n1 | 128% (inactive)
40 | CCN1C(=S)N(c2ccccc2)C2NC(=O)N(/N=C/C=C/c3ccccc3OC)C21 (stereo not given) | 105% (inactive)

Source: PubChem BioAssay (NCI)
